High-throughput results (PubChem BioAssay)
EWS-Fli inh = blocks EWS/Fli oncoprotein-driven transcription; 350,000 compounds, 0.67% hits; AID 651661; inhibition, % at 12.6 µM; A673 NR0B1-luciferase reporter, viability-normalised;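 active = mean inhibition of at least 50% after viability correction, with every replicate also passing that limit; inconclusive = mean reaches 50% but only one of two replicates passes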;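 also: firefly luciferase signal divided by Alamar Blue viability fluorescence both relative to DMSO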
TRPM1 prom inh = reduces MITF-dependent TRPM1 promoter luciferase signal | SK-MEL-5 TRPM1 promoter luciferase, 24 h | 330,000 compounds, 0.83% hits | inhibition, % at 12.5 µM | AID 488899;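 active = mean inhibition across replicates of 60% or more, whatever share of single replicates reaches that level; inconclusive = some that reach 60%, reason not given; inactive = mean inhibition across replicates below 60%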
PAX8 reporter = lowers PAX8-driven luciferase in RMG-I cells; RMG-I TPO-luciferase reporter, SteadyGlo, 24 h; inhibition, % at 12.6 µM; 360,000 compounds, 1.2% hits; AID 652154;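 active = mean replicate inhibition at least 60% with every replicate also reaching 60%; inconclusive = only one of the two criteria is met; inactive = mean below 60% and not all replicates reaching 60%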;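 also: luciferase light reporting Pax8 driven TPO promoter activity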
esBAF inh = blocks esBAF chromatin remodeling in mouse ES cells; Bmi1-luciferase knock-in reporter, 24 h; 100% = twice the neutral-well signal; reporter increase, % at 12.5 µM; 350,000 compounds, 2% hits; in the data active = activation above about 40%; inconclusive = no clear call, values can overlap the other calls;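 also: a rise in the Bmi1 reporter signal indicates esBAF inhibition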
Wnt act = Wnt/beta-catenin pathway activation; Wnt/beta-catenin reporter cell assay, activator, plate reader; activation, % at 9.35 µM; 300,000 compounds, 1.2% hits; AID 743398; in the data active = activation above about 30%, passing the limit was not always enough; inconclusive = no clear call, values can overlap the other calls
MITF TRPM1 HTS = activators of MITF-driven TRPM1 promoter activity in SK-MEL-5 cells. SK-MEL-5 TRPM1-promoter luciferase, 24 h; % of positive control, neutral wells = 0. activation, % at 12.5 µM. 300,000 compounds, 0.75% hits. AID 588334;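 active = mean activation of at least 80% with every replicate also reaching 80%; inconclusive = mean reaches 80% but some replicate falls short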
Large screens that a line does not name were inactive. Hits are enriched below; roughly 4% of the tested compounds scored in any of these assays.

CCCC(=O)Nc1ccc2c(c1)C(=O)N(C)C[C@@H](OC)[C@@H](C)CN(C(=O)CC)[C@@H](C)CO2	none (no result: TRPM1 prom inh, PAX8 reporter, Wnt act, MITF TRPM1 HTS)
O=C(CC1CC2CCC1C2)NC1CCCCCCC1 (centres undefined)	esBAF inh 60
Cc1ccc(OCc2nc(-c3ccccc3)no2)c(C)c1	esBAF inh 64.0 (no result: EWS-Fli inh, PAX8 reporter, Wnt act)
O=c1c(=NNc2ccccc2Cl)c(=O)c2ccccc12	none (no result: PAX8 reporter)
COC(=O)c1ccc(CSc2ccccc2NC(=S)Nc2cccc(SC)c2)o1	esBAF inh 53.9 (no result: TRPM1 prom inh, MITF TRPM1 HTS)
Cc1cccc(NC(=S)N=Nc2c(O)n(CN3CCOCC3)c3ccccc23)c1C	none (no result: EWS-Fli inh, esBAF inh)
N/C(=N\OC(=O)c1ccccc1)c1ccccn1	none
Cc1ccc(C(=O)Nc2ccc3ccccc3n2)cc1	Wnt act 36
CCCNC(=O)N1CCC2(CC1)CN(Cc1cccc(F)c1)[C@H](CO)c1[nH]c3cc(OC)ccc3c12	none (no result: TRPM1 prom inh, PAX8 reporter, esBAF inh, Wnt act, MITF TRPM1 HTS)
Cc1n[nH]c(=S)n1/N=C/c1ccccc1OCc1ccc(Cl)cc1	esBAF inh 52.0 (no result: EWS-Fli inh, PAX8 reporter, Wnt act)
Cc1c(C(=O)Nc2ccccc2)cnn1-c1ccccc1	Wnt act 63 (no result: esBAF inh)
CCCC(=O)Nc1ccc2c(c1)C(=O)N(C)[C@@H]1CC[C@H](CC(=O)NCc3ccccc3Cl)O[C@@H]1CO2	none (no result: TRPM1 prom inh, Wnt act, MITF TRPM1 HTS)
O=C(Cc1nc2ccccc2[nH]1)c1ccc(Br)cc1	MITF TRPM1 HTS 91.4 (no result: esBAF inh)
O=C(NNC(=O)c1ccccc1Cl)c1ccncc1	none
O=C(Nc1ccc2ccccc2n1)c1ccccc1Br	esBAF inh 52, Wnt act 35
Cn1c2ccccc2c(=O)c2ccc(NCCc3cccs3)cc21	esBAF inh inconclusive, Wnt act inconclusive, MITF TRPM1 HTS 94.6
C/C(=N\NC(=O)c1nnn(-c2nonc2N)c1CN(C)c1ccccc1)c1cccnc1	Wnt act 34.3 (no result: EWS-Fli inh)
Cn1cc(Cl)c(C(=O)Nc2nc3ccccc3s2)n1	none (no result: EWS-Fli inh, PAX8 reporter)
CCN1/C(=C/C=C/C=C/C=C/c2sc3ccccc3[n+]2CC)Sc2ccccc21	TRPM1 prom inh 95
O=C(C[C@H]1C[C@H]2c3cc(NC(=O)C4CCC4)ccc3O[C@H]2[C@H](CO)O1)NCc1ccc(Cl)cc1	none (no result: TRPM1 prom inh, Wnt act, MITF TRPM1 HTS)
O=C(NCCC(=O)N1CCCCCCC1)c1ccc(Br)cc1	none
COc1ccc(C/C(C)=N\NC(=O)c2c[nH]c3ccccc23)cc1OC	Wnt act 39
CCS(=O)(=O)Nc1ccc2c(c1)C(=O)N(C)[C@@H]1CC[C@H](CC(=O)N[C@@H]3CCN(Cc4ccccc4)C3)O[C@@H]1CO2	none (no result: TRPM1 prom inh, Wnt act, MITF TRPM1 HTS)
Cc1noc(C)c1-c1nc(CS(=O)(=O)c2ccc(Cl)cc2)no1	none (no result: esBAF inh)
COC(=O)c1ccc(COc2cc(O)c3c(c2)OC(C)(C)CC3=O)cc1	none (no result: EWS-Fli inh, PAX8 reporter)
Cc1[nH]nc(N=CC2=C(O)CC(c3ccco3)CC2=O)c1-c1ccccc1 (centres undefined)	none (no result: PAX8 reporter)
COc1ccc(CN(C)C[C@H]2Oc3ccc(NC(=O)C4CC4)cc3CC(=O)N([C@H](C)CO)C[C@H]2C)cc1	none (no result: TRPM1 prom inh, Wnt act, MITF TRPM1 HTS)
O=C(/C=C\N1CCOCC1)c1ccc(Br)cc1	esBAF inh 47
COc1cc(C2c3cc4c(cc3OC(NCCc3ccccc3)C2C)OCO4)cc(OC)c1OC (centres undefined)	EWS-Fli inh 54 (no result: esBAF inh)
Cc1cc(C)nc(NC(=O)/C=C/c2ccc(Cl)cc2Cl)c1	esBAF inh 66, MITF TRPM1 HTS 88 (no result: EWS-Fli inh, PAX8 reporter, Wnt act)
CCn1c2ccccc2c2cc(NC(=O)CSc3nnc(-c4ccc(OC)c(OC)c4)n3N)ccc21	none (no result: EWS-Fli inh, Wnt act, MITF TRPM1 HTS)
COC(=O)c1ccccc1NC(=S)N(Cc1ccc2c(c1)OCO2)Cc1cc2ccc(C)cc2[nH]c1=O	none (no result: EWS-Fli inh, Wnt act)
CCCNC(=O)N1C[C@H](C)[C@H](OC)CN(C)C(=O)c2ccc(NS(=O)(=O)CC(F)(F)F)cc2OC[C@H]1C	none (no result: TRPM1 prom inh, PAX8 reporter, Wnt act, MITF TRPM1 HTS)
COc1ccc(CN(C)C[C@@H]2OCCCC[C@@H](C)Oc3ccc(NC(=O)Nc4cccc5ccccc45)cc3C(=O)N([C@H](C)CO)C[C@H]2C)cc1	EWS-Fli inh 67 (no result: TRPM1 prom inh, Wnt act, MITF TRPM1 HTS)
C[C@@H]1CCCCO[C@H](CN(C)C)[C@H](C)CN([C@H](C)CO)C(=O)c2cc(NC(=O)Nc3cccc4ccccc34)ccc2O1	PAX8 reporter 84 (no result: TRPM1 prom inh, Wnt act, MITF TRPM1 HTS)
Cc1cc(Cl)c2oc(C(=O)N(C)C3CCOC3)c(C)c2c1 (centres undefined)	esBAF inh 42
CN(C[C@@H]1[C@H](c2ccccc2)[C@@H](CO)N1C(=O)C1CC1)C(=O)c1ccccn1	none (no result: TRPM1 prom inh, Wnt act, MITF TRPM1 HTS)
CCc1ccc(-c2nc(CSCC(=O)N3CCN(c4ncccn4)CC3)c(C)o2)cc1	EWS-Fli inh 81.5
O=C(C1CCCC1)N1CC(=O)N2[C@H](C1)[C@H](c1ccc(C#CC3CCCC3)cc1)[C@@H]2CO	none (no result: TRPM1 prom inh, esBAF inh, Wnt act, MITF TRPM1 HTS)
COc1ccc(CCNC(=O)C2CC(c3ccc([N+](=O)[O-])cc3)=NO2)cc1 (centres undefined)	none (no result: TRPM1 prom inh, MITF TRPM1 HTS)
CCCCC(=O)NC(c1ccccc1OC)c1ccc2cccnc2c1O (centres undefined)	TRPM1 prom inh 78.1, PAX8 reporter 87.7 (no result: esBAF inh)
Cc1cccc(-n2ncc3c(NCc4ccccc4)ncnc32)c1	none
Cc1ccc(/C=N/c2sc3c(c2C#N)CCC3)s1	MITF TRPM1 HTS 92 (no result: EWS-Fli inh, PAX8 reporter)
CCC(=O)Nc1ccc2c(c1)C(=O)c1ccccc1C2=O	esBAF inh inconclusive (no result: EWS-Fli inh, PAX8 reporter, Wnt act)
C[C@H](CO)N1C[C@H](C)[C@H](CN(C)C(=O)Cc2ccccn2)Oc2cc(-c3cccc(C(=O)N(C)C)c3)ccc2S1(=O)=O	none (no result: TRPM1 prom inh, PAX8 reporter, Wnt act, MITF TRPM1 HTS)
Cc1ccc(O)c(NC(=O)c2cc(-c3ccccc3Cl)on2)c1	esBAF inh 52.4 (no result: MITF TRPM1 HTS)
CC(C)N(Cc1ccc(F)cc1)C(=O)c1cc2ccccc2oc1=O	esBAF inh 47 (no result: MITF TRPM1 HTS)
C[C@@H]1CN([C@@H](C)CO)C(=O)Cc2cc(NC(=O)Nc3ccc(C(F)(F)F)cc3)ccc2O[C@H]1CN(C)Cc1ccccc1	PAX8 reporter 68 (no result: TRPM1 prom inh, Wnt act, MITF TRPM1 HTS)
C[C@@H]1CN([C@@H](C)CO)C(=O)c2c(c3ccccc3n2C)-c2ccccc2CO[C@H]1CN(C)S(=O)(=O)c1ccccc1F	PAX8 reporter 83.5 (no result: TRPM1 prom inh, Wnt act, MITF TRPM1 HTS)
c1ccn2cc(-c3ccc4c(c3)OCCO4)nc2c1	EWS-Fli inh 54 (no result: esBAF inh)
